High-throughput results as filed in PubChem.
ELG1 genotox: inducers of genotoxicity in HEK293T ELG1-luciferase cells | HEK293T ELG1-luciferase reporter, luminescence, 16 h | Potency, µM (titrated, usually from 46 µM), without a hit: at the highest dose activity change, positive = activation, hits mostly activators | 330,000 compounds, 1.3% hits; also: % of control where 0% means no effect; nearly all actives have a fitted effect of over 60% in size
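Reporter readout depends on ELG1 protein level, which increases with genetic stress. After 16 hr compound exposure at 37 °C, luciferase activity was quantified using ONE-Glo.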
SMN2 splice enh: SMN2 splice variant enhancement; HEK293 SMN2-luciferase splicing reporter, luminescence, 30-36 h; Potency, µM (highest dose often 46.1 µM), without a hit: at the highest dose activity change, positive = activation, most hits filed as activators; 210,000 compounds, 2.8% hits; AID 1458; also: % of control where 0% means no effect; nearly all actives have a fitted effect of over 55% in size
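HEK293 cells carry an SMN2 minigene-luciferase reporter in which exon 7 inclusion puts luciferase in frame. Cells were seeded at 2000 cells/well, attached for 10-12 hours, then exposed to compounds for 30-36 hours at 37C before ONE-Glo luminescence.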
NPC1 promoter act: activators of NPC1 promoter | Huh7 NPC1 promoter luciferase reporter, 24 h | Potency, µM (doses to about 9.22 µM), without a hit: at the top dose activation, most hits filed as activators | 320,000 compounds, 2.4% hits; also: % of control where 0% means no effect; nearly all actives have a fitted effect of over 60% in size
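Cells: Huh7 expressing luciferase under the NPC1 promoter, 1500/well. Seeded 2 h, compound added, incubated 24 h at 37 °C. Luciferase reagent, 10 min ambient, then luminescence.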
ELG1 DNA repair: inhibitors of ELG1-dependent DNA repair in HEK293T cells; HEK293T ELG1-luciferase reporter, luminescence, 16 h; DNA damage induced by 5-fluorouridine; Potency, µM (top dose mostly 46.1 µM), for the others: at the top dose activity change, negative = inhibition, most hits filed as inhibitors; 330,000 compounds, 2.3% hits; also: % is scaled to controls: 0 for no effect and ±100 for the full control effect; nearly all actives have a fitted effect of over 55% in size
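Luminescence from the luciferase reporter, measured 30 min after ONE-Glo reagent at room temperature, was the read-out. Beforehand, 2,000 cells per well were exposed for 16 hr at 37 °C to 5-fluorouridine together with compound or vehicle.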
Rab9 promoter act: activates the Rab9 promoter; Huh7 Rab9 promoter-luciferase reporter, luminescence, 24 h; Potency, µM (series often up to 9.22 µM), without a hit: at the highest dose activation, negative = inhibition, actives largely listed as activators; 320,000 compounds, 2.8% hits; also: % of control where 0% means no effect; nearly all actives have a fitted effect of over 60% in size
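Cell-based reporter: Huh7 stable for Rab9 promoter-driven luciferase, plated in reduced-serum medium with 10% FBS at 1500 cells/well, compound-treated 24 h at 37 °C, luminescence read after 10 min reagent.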
FLuc modulator: inhibits or activates purified firefly luciferase, miR-21 counter-screen; Potency, µM (series often up to 57.5 µM), for the others: at the highest dose activity change, negative = inhibition, actives largely listed as inhibitors; purified FLuc, Km substrates, luminescence inhibition; AID 588342; P08659; 360,000 compounds, 6.9% hits;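 also: plate controls were vehicle for no effect and reference inhibitor for full effect; nearly all actives have a fitted effect of over 55% in size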
Target sequence (P08659 whole entry, looked up): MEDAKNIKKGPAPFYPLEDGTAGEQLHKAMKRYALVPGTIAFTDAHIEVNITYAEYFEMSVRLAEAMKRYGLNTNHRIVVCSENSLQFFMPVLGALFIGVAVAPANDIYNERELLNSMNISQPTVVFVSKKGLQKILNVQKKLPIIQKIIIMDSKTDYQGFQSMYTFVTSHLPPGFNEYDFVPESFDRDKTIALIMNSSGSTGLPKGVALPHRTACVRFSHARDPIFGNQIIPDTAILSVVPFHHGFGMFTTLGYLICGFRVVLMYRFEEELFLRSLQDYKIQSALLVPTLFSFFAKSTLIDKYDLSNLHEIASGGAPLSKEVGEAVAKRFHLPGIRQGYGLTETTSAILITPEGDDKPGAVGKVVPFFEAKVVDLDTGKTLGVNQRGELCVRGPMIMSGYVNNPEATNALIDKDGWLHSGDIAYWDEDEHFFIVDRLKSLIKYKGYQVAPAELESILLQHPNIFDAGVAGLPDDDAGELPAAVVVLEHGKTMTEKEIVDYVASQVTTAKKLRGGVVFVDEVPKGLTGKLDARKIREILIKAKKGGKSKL
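Purified P. pyralis luciferase (10nM final) with 10uM D-luciferin and 10uM ATP (Km levels) in 50mM Tris acetate pH 7.5, 10mM Mg acetate, 0.01% Tween-20, 0.05% BSA; qHTS 6-point titration, ~60 µM downward; luminescence read.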
Numbers without * were called inactive; [ ] = dose if it differs, or a comment. Compounds with a hit are over-represented: about 9.3% of the library has one in this group of screens. Calls follow the shape of the dose curve; as a rule, active = well fitted curve in the direction sought with a large enough effect; inconclusive = small, poorly fitted or top-dose-only effect, or another doubt; inactive = no such curve, though single readings can be large; an effect the other way counts as inactive or inconclusive. Potency is read from the fitted curve at half-maximal effect.

How did O=C(Nc1ccccc1)c1ccc(CSc2ncccn2)cc1 do in these assays?
ELG1 genotox: inconclusive; SMN2 splice enh: 12.6µM*; NPC1 promoter act: 1.12µM*; ELG1 DNA repair: inconclusive; Rab9 promoter act: 1µM*; FLuc modulator: 3.38µM*

Results for Cc1c(C(=O)N2CCOCC2)sc(NC(=O)Cc2ccccc2)c1C#N ?
ELG1 genotox: 1.0%; SMN2 splice enh: -2.7%; NPC1 promoter act: -5.3%; ELG1 DNA repair: -13.8%; Rab9 promoter act: -1.0%; FLuc modulator: 5.5%

Results for Cc1ccc(Cl)cc1N1CCN(C(=O)c2ccc3c(c2)N(Cc2ccc(F)cc2)CCS3)CC1 ?
SMN2 splice enh: -0.6%; FLuc modulator: 2.7%

What do the screens show for `CCC(C)NC(=S)N(CCc1ccccc1)Cc1cc2cc(OC)c(OC)cc2[nH]c1=O` (configuration not stated)?
ELG1 genotox: -6.1%; SMN2 splice enh: 7.1%; NPC1 promoter act: 1.4%; ELG1 DNA repair: 6.51µM*; Rab9 promoter act: -1.9%; FLuc modulator: -0.7%

Results for N/C(=N/OC(=O)c1ccccc1Cl)c1ncc([N+](=O)[O-])s1 ?
ELG1 genotox: inconclusive; NPC1 promoter act: inconclusive; ELG1 DNA repair: inconclusive; Rab9 promoter act: 1.4%; FLuc modulator: 4.26µM*

How did O=C(NN=C1CCN(Cc2ccccc2)CC1)c1ccccc1O do in these assays?
ELG1 genotox: 4.3%; NPC1 promoter act: -1.8%; ELG1 DNA repair: 12.1%; Rab9 promoter act: 2.6%; FLuc modulator: 23.9µM*

What do the screens show for `COc1ccc(CCNc2ncnc3c2c(-c2ccccc2)cn3-c2ccc(F)cc2)cc1OC`?
FLuc modulator: -0.1%

Results for CSc1ccc(/C=C/C(=O)OCC(=O)NC(C)C)cc1 ?
ELG1 genotox: -1.5%; SMN2 splice enh: 20.1%; NPC1 promoter act: -0.3%; ELG1 DNA repair: inconclusive; Rab9 promoter act: 3.4%; FLuc modulator: -11.9%

Results for C=CCn1c(SCC(=O)Nc2ccc(-c3nc4ccc(C)cc4s3)cc2)nnc1-c1ccccc1 ?
ELG1 genotox: inconclusive; SMN2 splice enh: 0.794µM*; NPC1 promoter act: inconclusive; ELG1 DNA repair: inconclusive; Rab9 promoter act: 0.501µM*; FLuc modulator: 2.39µM*

What do the screens show for `Cc1ccnn1CC(=O)N/N=C/c1c[nH]c2ccccc12`?
ELG1 genotox: -1.4%; NPC1 promoter act: -0.4%; ELG1 DNA repair: -7.5%; Rab9 promoter act: -0.5%; FLuc modulator: -10.9%

How did COc1ccccc1CNC(=O)c1cc(-c2ccccc2)n[nH]1 do in these assays?
FLuc modulator: 0.2%

How did O=C(COC(=O)c1ccccc1Br)NCCc1ccc(F)cc1 do in these assays?
ELG1 genotox: 0.9%; SMN2 splice enh: 2.0%; NPC1 promoter act: -2.6%; ELG1 DNA repair: inconclusive; Rab9 promoter act: 2.1%; FLuc modulator: -13.2%

How did Cc1cccc(NC(=O)c2ccc(C3SCC(=O)N3CCc3ccccc3)cc2)c1 (configuration not stated) do in these assays?
ELG1 genotox: -4.1%; SMN2 splice enh: -65.7%; NPC1 promoter act: -5.4%; ELG1 DNA repair: 25.9µM*; Rab9 promoter act: -8.6%; FLuc modulator: 1.3%

What do the screens show for `N#Cc1c2n(c3c(N)ncnc13)CCCCC2`?
ELG1 genotox: 0.4%; NPC1 promoter act: -3.1%; ELG1 DNA repair: -1.2%; Rab9 promoter act: -5.7%; FLuc modulator: -2.8%

What do the screens show for `Nc1nc(Cl)nc2c1ncn2[C@@H]1O[C@H](COP(=O)(O)OP(=O)(O)OP(=O)(O)O)[C@@H](O)[C@H]1O`?
NPC1 promoter act: 1.5%[46.1 µM]; Rab9 promoter act: -4.1%[46.1 µM]

How did COc1cc(O)c2c(=O)c(O)c(-c3ccc(O)c(O)c3)oc2c1 do in these assays?
SMN2 splice enh: -3.0%

How did CCN(CC)c1ccc(CN(C(=O)c2cc(=O)c3ccccc3o2)C2CCS(=O)(=O)C2)cc1 (configuration not stated) do in these assays?
SMN2 splice enh: -6.4%; FLuc modulator: -0.4%

What do the screens show for `COc1ccc(C(=O)NCC(c2cccnc2)N2CCc3ccccc32)cc1` (configuration not stated)?
FLuc modulator: -8.3%

Results for COc1ccc(OC)c(/C=N/N(C)c2ccccc2)c1 ?
ELG1 genotox: 5.8µM*; SMN2 splice enh: inconclusive; NPC1 promoter act: inconclusive; ELG1 DNA repair: inconclusive; Rab9 promoter act: 3.55µM*; FLuc modulator: 10.7µM*

Results for CN1c2ccsc2C(O)=C(C(=O)Nc2ccccc2)S1(=O)=O ?
ELG1 genotox: 0.2%; SMN2 splice enh: 18.3%; NPC1 promoter act: -0.2%; ELG1 DNA repair: inconclusive; Rab9 promoter act: 2.8%; FLuc modulator: 15.1µM*

Results for COc1ccc(C2CC(=O)c3cnc4c(-c5ccccc5)c(C)nn4c3C2)cc1OC (configuration not stated) ?
SMN2 splice enh: 4.9%; FLuc modulator: -8.9%

How did Cc1ccc(C)c(N2CCN(C(=O)C3CCCN(S(=O)(=O)c4c(C)noc4C)C3)CC2)c1 (configuration not stated) do in these assays?
ELG1 genotox: -2.4%; SMN2 splice enh: -73.8%; NPC1 promoter act: -4.2%; ELG1 DNA repair: 14.6µM*; Rab9 promoter act: -9.2%; FLuc modulator: 2.9%

What do the screens show for `Cc1nc(-c2ccccc2)cc(N2CCCC2)n1`?
ELG1 genotox: 11.6%; SMN2 splice enh: 24.0%; NPC1 promoter act: 8.4%; ELG1 DNA repair: 19.8%; Rab9 promoter act: -1.1%; FLuc modulator: -9.7%

How did O=C(COc1cccc2cccnc12)Nc1nccs1 do in these assays?
ELG1 genotox: inconclusive; SMN2 splice enh: inconclusive; NPC1 promoter act: inconclusive; ELG1 DNA repair: inconclusive; Rab9 promoter act: 3.98µM*; FLuc modulator: 12µM*

How did COc1ccc(/C=N/Nc2nc3ccccc3[nH]2)c(OC)c1OC do in these assays?
ELG1 genotox: inconclusive; NPC1 promoter act: inconclusive; ELG1 DNA repair: inconclusive; Rab9 promoter act: inconclusive; FLuc modulator: 1.51µM*

What do the screens show for `CCOC(=O)c1c(NC(=O)c2cc(C)oc2C)sc(C(=O)Nc2ccc(Cl)cc2)c1C`?
ELG1 genotox: 14.5%; SMN2 splice enh: -2.0%; NPC1 promoter act: 23.4%; ELG1 DNA repair: inconclusive; Rab9 promoter act: 29.0%; FLuc modulator: 16.9µM*
